Measured values taken from PMC5540273 (PLoS ONE, 2017).

Assays:
Settings in all cases: concentration: 1 μM, replicates: in singlicate; n = 1
AAK1 = system: AAK1
ABL1-nonphosphorylated = system: ABL1-nonphosphorylated
ABL1-phosphorylated = system: ABL1-phosphorylated
ABL2 = system: ABL2
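Further: KINOMEscan kinase panel screen.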

SMILES | %Inh (AAK1) [%] | %Inh (ABL1-nonphosphorylated) [%] | %Inh (ABL1-phosphorylated) [%] | %Inh (ABL2) [%]
CCC(=O)c1c(-c2ccccc2)c2cc(Cl)ccc2c(=O)n1Cc1cc(C(=O)NC2CC2)n(C)n1 | 20 | 20 | 0 | 9
COc1ccc(-c2coc3ccc(-c4nnc(SCc5cccc(C#N)c5)o4)cc23)cc1 | 0 | 23 | 0 | 0
COc1cc2ncn(-c3cc(OCc4ccncc4Br)c(C(N)=O)s3)c2cc1OC [GW854278] | 17 | 15 | 0 | 5
COC(=O)c1c(-c2ccccc2)c2cc(Br)ccc2c(=O)n1Cc1ccc(S(C)(=O)=O)cc1 | 27 | 25 | 9 | 32
Nc1nc(N)c2nc(-c3ccccc3)[nH]c2n1 [SKF-12778] | 23 | 18 | 15 | 9
Nc1nccc2scc(-c3ccc4c(c3)CCN4C(=O)Cc3ccccc3)c12 [GSK2576924] | 8 | 0 | 0 | 1
CCCNC(=O)Nc1ccc(Oc2ncnc3ccn(C)c23)cc1 | 13 | 30 | 6 | 4
Cc1ccc(-c2ccc3c(ccc4sc5c(c43)NC[C@@H](C)N=C5N(C)C)n2)cn1 | 0 | 0 | 0 | 0
COc1cc(Nc2nccc(N3CCC(NC(=O)C(C)c4ccc(Cl)cc4)C3)n2)cc(OC)c1OC (centres unmarked) [GSK1379757] | 37 | 0 | 0 | 7
Nc1n[nH]c2nnc(-c3ccccc3)c(-c3ccccc3)c12 [GW554060] | 0 | 0 | 0 | 9
Cc1ccc(Oc2ccc(Nc3ncnc4cc[nH]c34)cc2C)cn1 | 0 | 19 | 0 | 0
O=C(Nc1ccc2c(c1)OCO2)NC1CCN(c2ccnc(NCc3ccc(F)cc3)n2)CC1 [GSK1379859] | 0 | 0 | 0 | 0
COc1cc2ncn(-c3cc(OCc4ccncc4)c(C(N)=O)s3)c2cc1OC [GSK336313] | 58 | 0 | 7 | 0
Cc1cccc(-c2nc(Nc3ccc4c(cnn4C)c3)c3ccccc3n2)n1 [GW876731] | 0 | 0 | 0 | 0
COc1ccc(-n2cnc3c(N)ncnc32)cc1 [SKF-97236] | 15 | 28 | 1 | 10
Cc1cc(Nc2nc(-c3cccc(C)n3)nc3ccccc23)ccn1 [GW872411] | 0 | 52 | 13 | 0
COc1cccc(C2=C(N(C)c3ccccc3)C(=O)NC2=O)c1 [SB-334865] | 0 | 5 | 3 | 14
